Measured values published in paper PMC7862700, “An all-to-all approach to the identification of sequence-specific readers for epigenetic DNA modifications on cytosine”.

How the values were obtained:
Experiment in all cases: DAPPL (digital affinity profiling via proximity ligation, sequencing); 10 mM Tris-HCl pH 7.5, 50 mM NaCl, 1 mM DTT, 4% glycerol, room temperature, 30 min; GST-TFs on glutathione beads, 16-mer random dsDNA library, 0.1% formaldehyde crosslink after washing; high values mean tight binding
FEV = biological target: T1, FEV (Homo sapiens, UniProt Q99581 1-238); details: protein: recombinant; tags: N-terminal GST; dsDNA, one strand shown
T1 sequence: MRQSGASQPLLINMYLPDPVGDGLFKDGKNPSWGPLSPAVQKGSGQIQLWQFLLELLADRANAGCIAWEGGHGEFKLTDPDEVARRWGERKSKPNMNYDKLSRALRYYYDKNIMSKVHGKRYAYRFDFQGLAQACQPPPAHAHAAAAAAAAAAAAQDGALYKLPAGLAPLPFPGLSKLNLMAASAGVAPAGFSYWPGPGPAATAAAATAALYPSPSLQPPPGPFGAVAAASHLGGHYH
How it was run: (§1)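 Yeast served to express human transcription factors as GST fusions, which were then captured on glutathione beads and labelled with DNA barcodes. Pooled with a tag-only sample, they were incubated with 200 nmole of a 16-mer random double-stranded DNA library for 30 min at room temperature in Tris/NaCl/DTT/glycerol buffer, washed, crosslinked with 0.1% formaldehyde, ligated by proximity, amplified by PCR and sequenced. Dividing each hexamer's read frequency for a factor by its frequency for the tag-only sample gives the binding signal.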

ETV5 = ETV5 (Homo sapiens, UniProt P41161 1-510); details: protein: recombinant; tags: N-terminal GST; dsDNA, one strand shown
Sequence of ETV5 (P41161 whole entry): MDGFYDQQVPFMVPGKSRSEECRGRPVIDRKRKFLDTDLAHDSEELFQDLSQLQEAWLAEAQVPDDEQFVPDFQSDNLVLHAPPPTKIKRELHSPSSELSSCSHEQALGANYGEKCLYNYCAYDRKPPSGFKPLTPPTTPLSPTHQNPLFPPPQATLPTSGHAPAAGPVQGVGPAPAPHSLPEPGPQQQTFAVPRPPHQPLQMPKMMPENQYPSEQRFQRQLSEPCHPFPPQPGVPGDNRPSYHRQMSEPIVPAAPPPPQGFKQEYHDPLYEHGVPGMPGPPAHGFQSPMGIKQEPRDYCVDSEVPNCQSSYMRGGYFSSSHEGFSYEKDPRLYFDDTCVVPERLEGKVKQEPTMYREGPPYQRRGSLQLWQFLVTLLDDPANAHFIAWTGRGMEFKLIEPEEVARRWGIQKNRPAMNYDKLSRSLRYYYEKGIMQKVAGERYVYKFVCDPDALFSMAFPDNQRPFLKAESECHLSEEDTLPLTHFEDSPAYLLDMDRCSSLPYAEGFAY
How it was run: as §1

HSF1 = HSF1 (Homo sapiens, UniProt Q00613 1-529); details: protein: recombinant; tags: N-terminal GST; chain copies: 3; dsDNA, one strand shown
Sequence of HSF1 (Q00613 whole entry): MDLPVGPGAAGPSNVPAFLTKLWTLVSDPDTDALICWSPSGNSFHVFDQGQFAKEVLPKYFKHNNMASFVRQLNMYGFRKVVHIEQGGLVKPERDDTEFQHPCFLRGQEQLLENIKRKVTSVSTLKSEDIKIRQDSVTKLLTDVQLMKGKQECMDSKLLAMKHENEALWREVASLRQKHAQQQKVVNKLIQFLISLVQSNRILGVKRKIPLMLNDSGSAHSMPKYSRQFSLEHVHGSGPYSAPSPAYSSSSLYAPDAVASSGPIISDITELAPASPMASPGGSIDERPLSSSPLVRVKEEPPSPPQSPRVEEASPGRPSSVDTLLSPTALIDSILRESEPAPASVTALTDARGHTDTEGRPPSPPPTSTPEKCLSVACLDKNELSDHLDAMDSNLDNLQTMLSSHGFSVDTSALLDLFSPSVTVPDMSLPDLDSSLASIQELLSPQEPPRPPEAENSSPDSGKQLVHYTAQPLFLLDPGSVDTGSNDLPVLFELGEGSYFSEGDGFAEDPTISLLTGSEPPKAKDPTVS
How it was run: as §1

SPIC = biological target: T2, SPIC (Homo sapiens, UniProt Q8N5J4 1-248); details: protein: recombinant; tags: N-terminal GST; dsDNA, one strand shown
T2 sequence: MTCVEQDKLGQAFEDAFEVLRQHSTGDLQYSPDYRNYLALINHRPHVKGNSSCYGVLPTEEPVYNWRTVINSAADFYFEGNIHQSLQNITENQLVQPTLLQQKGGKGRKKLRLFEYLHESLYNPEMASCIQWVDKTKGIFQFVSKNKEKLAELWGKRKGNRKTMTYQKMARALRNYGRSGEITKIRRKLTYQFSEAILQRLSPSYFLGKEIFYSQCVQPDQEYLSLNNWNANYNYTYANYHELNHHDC
How it was run: as §1

ELF4 = ELF4 (Homo sapiens, UniProt Q99607 1-663); details: protein: recombinant; tags: N-terminal GST; dsDNA, one strand shown
Sequence of ELF4 (Q99607 whole entry): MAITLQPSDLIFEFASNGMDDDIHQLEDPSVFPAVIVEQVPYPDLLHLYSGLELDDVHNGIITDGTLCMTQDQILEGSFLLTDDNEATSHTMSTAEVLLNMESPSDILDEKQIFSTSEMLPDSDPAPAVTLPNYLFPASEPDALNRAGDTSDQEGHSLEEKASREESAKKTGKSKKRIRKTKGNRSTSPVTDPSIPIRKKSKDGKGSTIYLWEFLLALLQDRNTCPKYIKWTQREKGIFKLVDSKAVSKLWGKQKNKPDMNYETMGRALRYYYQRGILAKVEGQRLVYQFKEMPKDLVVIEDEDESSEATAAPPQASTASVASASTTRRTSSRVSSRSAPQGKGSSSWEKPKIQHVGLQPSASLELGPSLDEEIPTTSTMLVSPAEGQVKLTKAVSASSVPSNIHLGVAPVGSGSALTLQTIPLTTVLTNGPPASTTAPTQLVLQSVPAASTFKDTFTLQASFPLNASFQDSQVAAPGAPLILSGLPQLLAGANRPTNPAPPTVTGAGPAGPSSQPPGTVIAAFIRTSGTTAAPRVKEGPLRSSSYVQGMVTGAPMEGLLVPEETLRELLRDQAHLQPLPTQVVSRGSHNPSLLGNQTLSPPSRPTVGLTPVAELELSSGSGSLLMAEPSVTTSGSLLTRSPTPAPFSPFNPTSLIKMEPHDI
How it was run: as §1

ELK4 = biological target: T3, ELK4 (Homo sapiens, UniProt P28324-2 1-405); details: protein: recombinant; tags: N-terminal GST; dsDNA, one strand shown
T3 sequence: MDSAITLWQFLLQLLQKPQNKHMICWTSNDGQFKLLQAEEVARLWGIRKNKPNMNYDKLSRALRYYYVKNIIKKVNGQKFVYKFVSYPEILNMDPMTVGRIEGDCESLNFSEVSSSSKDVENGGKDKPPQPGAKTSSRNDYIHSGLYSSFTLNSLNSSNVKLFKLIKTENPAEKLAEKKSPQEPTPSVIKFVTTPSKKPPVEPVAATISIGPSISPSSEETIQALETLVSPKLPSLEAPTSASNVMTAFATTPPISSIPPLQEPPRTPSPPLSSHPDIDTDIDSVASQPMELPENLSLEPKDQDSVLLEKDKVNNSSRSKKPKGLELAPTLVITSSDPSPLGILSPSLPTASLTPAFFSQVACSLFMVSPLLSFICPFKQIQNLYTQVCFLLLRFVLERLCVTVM
How it was run: as §1

ETV2 = biological target: T4, ETV2 (Homo sapiens, UniProt O00321 1-342); details: protein: recombinant; tags: N-terminal GST; dsDNA, one strand shown
T4 sequence: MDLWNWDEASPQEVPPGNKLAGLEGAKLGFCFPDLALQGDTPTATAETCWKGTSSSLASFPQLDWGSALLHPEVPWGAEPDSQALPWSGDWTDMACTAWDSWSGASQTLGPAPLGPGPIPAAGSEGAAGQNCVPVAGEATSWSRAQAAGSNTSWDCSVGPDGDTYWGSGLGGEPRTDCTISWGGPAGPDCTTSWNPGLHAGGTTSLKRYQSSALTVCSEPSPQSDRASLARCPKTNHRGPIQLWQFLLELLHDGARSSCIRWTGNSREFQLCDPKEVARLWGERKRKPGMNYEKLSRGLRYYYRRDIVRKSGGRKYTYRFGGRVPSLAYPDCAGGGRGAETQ
How it was run: as §1

ELF3 = biological target: T5, ELF3 (Homo sapiens, UniProt P78545 1-371); details: protein: recombinant; tags: N-terminal GST; dsDNA, one strand shown
T5 sequence: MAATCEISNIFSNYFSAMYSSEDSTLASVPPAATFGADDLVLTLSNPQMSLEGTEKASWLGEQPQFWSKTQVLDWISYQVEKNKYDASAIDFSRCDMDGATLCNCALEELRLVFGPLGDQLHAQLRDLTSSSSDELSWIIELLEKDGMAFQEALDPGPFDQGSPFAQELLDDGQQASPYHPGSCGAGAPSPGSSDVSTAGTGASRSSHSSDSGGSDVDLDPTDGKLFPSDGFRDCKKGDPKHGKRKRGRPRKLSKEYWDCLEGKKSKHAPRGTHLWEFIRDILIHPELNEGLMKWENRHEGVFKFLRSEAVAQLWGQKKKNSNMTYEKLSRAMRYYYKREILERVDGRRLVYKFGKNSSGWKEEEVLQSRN
How it was run: as §1

CRX = CRX (Homo sapiens, UniProt O43186 1-299); details: protein: recombinant; tags: N-terminal GST; dsDNA, one strand shown
Sequence of CRX (O43186 whole entry): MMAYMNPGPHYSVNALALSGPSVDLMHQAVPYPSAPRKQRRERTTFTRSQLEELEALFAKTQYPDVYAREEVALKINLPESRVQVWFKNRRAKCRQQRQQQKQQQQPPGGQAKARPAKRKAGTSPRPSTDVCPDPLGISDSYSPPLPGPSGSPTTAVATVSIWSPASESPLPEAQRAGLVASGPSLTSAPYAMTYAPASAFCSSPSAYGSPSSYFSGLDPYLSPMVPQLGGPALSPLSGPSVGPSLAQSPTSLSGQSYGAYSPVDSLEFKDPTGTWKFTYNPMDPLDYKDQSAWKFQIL
How it was run: as §1

ETV1 = ETV1 (Homo sapiens, UniProt P50549 1-477); details: protein: recombinant; tags: N-terminal GST; dsDNA, one strand shown
Sequence of ETV1 (P50549 whole entry): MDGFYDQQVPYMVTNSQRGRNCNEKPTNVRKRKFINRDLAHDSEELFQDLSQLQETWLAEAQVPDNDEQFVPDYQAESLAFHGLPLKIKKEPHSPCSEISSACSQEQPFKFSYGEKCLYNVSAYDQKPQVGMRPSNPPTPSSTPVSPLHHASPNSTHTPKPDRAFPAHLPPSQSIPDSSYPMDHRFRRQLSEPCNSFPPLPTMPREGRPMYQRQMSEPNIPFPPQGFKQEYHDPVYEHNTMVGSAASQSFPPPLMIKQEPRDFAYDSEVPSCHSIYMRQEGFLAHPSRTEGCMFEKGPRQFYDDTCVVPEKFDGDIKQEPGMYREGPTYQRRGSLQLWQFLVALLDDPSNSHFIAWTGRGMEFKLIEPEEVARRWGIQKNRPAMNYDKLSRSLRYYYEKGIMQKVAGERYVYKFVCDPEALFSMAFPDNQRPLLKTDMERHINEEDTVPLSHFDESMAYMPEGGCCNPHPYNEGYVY
How it was run: as §1

ERF = biological target: T6, ERF (Homo sapiens, UniProt P50548 1-548); details: protein: recombinant; tags: N-terminal GST; dsDNA, one strand shown
T6 sequence: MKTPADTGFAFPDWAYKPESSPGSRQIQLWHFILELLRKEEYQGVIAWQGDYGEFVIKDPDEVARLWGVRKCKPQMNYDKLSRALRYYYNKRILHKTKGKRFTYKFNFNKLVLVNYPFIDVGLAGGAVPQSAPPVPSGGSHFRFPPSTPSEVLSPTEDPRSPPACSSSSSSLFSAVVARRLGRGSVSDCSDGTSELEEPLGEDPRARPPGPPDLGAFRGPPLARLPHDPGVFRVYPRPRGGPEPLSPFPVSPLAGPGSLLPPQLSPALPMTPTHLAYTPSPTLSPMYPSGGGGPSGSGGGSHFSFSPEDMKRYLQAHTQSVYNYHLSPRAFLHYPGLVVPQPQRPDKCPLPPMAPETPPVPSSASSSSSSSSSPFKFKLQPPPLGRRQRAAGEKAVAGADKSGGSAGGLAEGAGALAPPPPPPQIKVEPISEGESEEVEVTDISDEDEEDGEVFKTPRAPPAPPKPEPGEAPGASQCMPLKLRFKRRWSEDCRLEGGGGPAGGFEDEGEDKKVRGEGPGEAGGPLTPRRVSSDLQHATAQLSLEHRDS
How it was run: as §1

ETV3L = biological target: T7, ETV3L (Homo sapiens, UniProt Q6ZN32 1-361); details: protein: recombinant; tags: N-terminal GST; dsDNA, one strand shown
T7 sequence: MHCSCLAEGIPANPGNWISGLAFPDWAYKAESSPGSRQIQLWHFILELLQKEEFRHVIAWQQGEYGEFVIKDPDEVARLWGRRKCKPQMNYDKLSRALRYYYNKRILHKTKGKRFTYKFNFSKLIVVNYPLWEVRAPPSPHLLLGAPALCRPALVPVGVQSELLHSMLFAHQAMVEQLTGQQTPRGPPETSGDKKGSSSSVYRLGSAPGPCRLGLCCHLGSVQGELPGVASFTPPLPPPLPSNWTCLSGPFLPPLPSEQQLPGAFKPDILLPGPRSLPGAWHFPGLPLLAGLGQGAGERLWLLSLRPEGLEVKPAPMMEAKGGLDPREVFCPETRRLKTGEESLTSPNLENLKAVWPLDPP
How it was run: as §1

ETS2 = biological target: T8, ETS2 (Homo sapiens, UniProt P15036 1-469); details: protein: recombinant; tags: N-terminal GST; dsDNA, one strand shown
T8 sequence: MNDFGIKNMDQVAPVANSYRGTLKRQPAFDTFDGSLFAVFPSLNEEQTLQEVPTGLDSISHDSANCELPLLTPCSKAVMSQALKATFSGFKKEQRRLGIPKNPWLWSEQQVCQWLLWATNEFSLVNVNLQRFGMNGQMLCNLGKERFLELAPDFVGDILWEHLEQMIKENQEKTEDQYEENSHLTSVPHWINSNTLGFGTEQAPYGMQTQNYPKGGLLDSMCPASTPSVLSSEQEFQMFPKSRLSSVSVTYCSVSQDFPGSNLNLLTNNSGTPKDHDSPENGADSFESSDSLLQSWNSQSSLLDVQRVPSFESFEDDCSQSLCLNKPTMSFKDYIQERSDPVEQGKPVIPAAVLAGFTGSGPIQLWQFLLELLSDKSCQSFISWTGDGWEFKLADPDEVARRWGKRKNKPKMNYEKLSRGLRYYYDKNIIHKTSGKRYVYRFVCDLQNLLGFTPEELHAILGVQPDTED
How it was run: as §1

SPDEF = biological target: T9, SPDEF (Homo sapiens, UniProt O95238 1-335); details: protein: recombinant; tags: N-terminal GST; dsDNA, one strand shown
T9 sequence: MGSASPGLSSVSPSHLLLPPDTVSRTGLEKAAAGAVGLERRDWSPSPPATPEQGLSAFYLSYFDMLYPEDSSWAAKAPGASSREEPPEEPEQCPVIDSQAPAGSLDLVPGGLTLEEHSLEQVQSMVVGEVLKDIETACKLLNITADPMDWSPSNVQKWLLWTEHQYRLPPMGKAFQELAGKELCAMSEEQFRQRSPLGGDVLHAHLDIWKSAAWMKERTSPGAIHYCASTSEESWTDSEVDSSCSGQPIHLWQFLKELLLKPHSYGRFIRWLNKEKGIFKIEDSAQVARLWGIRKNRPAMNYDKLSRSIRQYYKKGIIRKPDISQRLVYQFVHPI
How it was run: as §1

ETV7 = biological target: T10, ETV7 (Homo sapiens, UniProt Q9Y603 1-341); details: protein: recombinant; tags: N-terminal GST; dsDNA, one strand shown
T10 sequence: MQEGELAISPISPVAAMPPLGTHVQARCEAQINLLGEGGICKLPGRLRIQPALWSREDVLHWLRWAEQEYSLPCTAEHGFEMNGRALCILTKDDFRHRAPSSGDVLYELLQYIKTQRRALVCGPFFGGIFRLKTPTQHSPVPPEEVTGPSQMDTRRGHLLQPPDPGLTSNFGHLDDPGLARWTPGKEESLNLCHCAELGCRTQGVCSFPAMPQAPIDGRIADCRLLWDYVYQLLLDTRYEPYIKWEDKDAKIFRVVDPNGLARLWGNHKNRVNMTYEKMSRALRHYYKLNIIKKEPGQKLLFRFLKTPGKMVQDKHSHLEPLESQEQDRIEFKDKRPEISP
How it was run: as §1

ELF5 = biological target: T11, ELF5 (Homo sapiens, UniProt Q9UKW6-2 1-255); details: protein: recombinant; tags: N-terminal GST; dsDNA, one strand shown
T11 sequence: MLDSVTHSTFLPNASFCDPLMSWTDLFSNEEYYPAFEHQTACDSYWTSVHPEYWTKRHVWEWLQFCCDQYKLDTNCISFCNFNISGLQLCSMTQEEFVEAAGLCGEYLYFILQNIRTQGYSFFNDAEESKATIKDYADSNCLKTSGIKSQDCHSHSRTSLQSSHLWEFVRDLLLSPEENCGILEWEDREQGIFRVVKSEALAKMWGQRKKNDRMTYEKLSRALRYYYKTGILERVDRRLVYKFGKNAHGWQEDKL
How it was run: as §1

ETV3 = biological target: T12, ETV3 (Homo sapiens, UniProt P41162-2 1-143); details: protein: recombinant; tags: N-terminal GST; dsDNA, one strand shown
T12 sequence: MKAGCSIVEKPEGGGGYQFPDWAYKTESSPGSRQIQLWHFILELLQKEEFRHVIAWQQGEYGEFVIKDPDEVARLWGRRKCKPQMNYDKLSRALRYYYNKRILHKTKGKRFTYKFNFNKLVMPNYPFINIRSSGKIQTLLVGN
How it was run: as §1

ETV6 = ETV6 (Homo sapiens, UniProt P41212 1-452); details: protein: recombinant; tags: N-terminal GST; dsDNA, one strand shown
Sequence of ETV6 (P41212 whole entry): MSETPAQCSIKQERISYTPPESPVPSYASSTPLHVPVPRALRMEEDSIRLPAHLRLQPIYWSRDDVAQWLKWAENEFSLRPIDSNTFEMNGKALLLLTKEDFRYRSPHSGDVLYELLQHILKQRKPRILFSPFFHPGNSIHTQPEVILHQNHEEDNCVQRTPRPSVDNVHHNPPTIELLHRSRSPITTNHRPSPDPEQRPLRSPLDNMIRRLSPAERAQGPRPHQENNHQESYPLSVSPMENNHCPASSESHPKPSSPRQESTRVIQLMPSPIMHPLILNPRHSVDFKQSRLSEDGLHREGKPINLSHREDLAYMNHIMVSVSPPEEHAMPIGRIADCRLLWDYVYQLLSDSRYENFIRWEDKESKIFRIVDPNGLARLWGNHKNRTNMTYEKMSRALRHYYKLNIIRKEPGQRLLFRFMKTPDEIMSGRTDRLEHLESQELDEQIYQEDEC
How it was run: as §1

With CCCGCT the binding signal (FEV) was 1.35 fold enrichment (6-mer frequency, TF over GST control), the binding signal (ETV5) was 1.32 fold enrichment (6-mer frequency, TF over GST control) and the binding signal (HSF1) was 1.26 fold enrichment (6-mer frequency, TF over GST control). The binding signal (SPIC) was 1.25 fold enrichment (6-mer frequency, TF over GST control), the binding signal (ELF4) was 1.49 fold enrichment (6-mer frequency, TF over GST control) and the binding signal (ELK4) was 1.62 fold enrichment (6-mer frequency, TF over GST control). The binding signal (ETV2) was 1.16 fold enrichment (6-mer frequency, TF over GST control), the binding signal (ELF3) was 1.32 fold enrichment (6-mer frequency, TF over GST control) and the binding signal (CRX) was 1.25 fold enrichment (6-mer frequency, TF over GST control). For the same sequence, the binding signal (ETV1) was 1.44 fold enrichment (6-mer frequency, TF over GST control), the binding signal (ERF) was 1.37 fold enrichment (6-mer frequency, TF over GST control) and the binding signal (ETV3L) was 1.47 fold enrichment (6-mer frequency, TF over GST control). For the same sequence, the binding signal (ETS2) was 1.22 fold enrichment (6-mer frequency, TF over GST control), the binding signal (SPDEF) was 1.32 fold enrichment (6-mer frequency, TF over GST control) and the binding signal (ETV7) was 1.36 fold enrichment (6-mer frequency, TF over GST control). For the same sequence, the binding signal (ELF5) was 1.39 fold enrichment (6-mer frequency, TF over GST control), the binding signal (ETV3) was 1.36 fold enrichment (6-mer frequency, TF over GST control) and the binding signal (ETV6) was 1.38 fold enrichment (6-mer frequency, TF over GST control).
